Molecules are shown by their SMILES. Records with an inconclusive call do not appear. Activity calls are given as the source filed them. The calls were made as follows, unless noted: active = hit-call score of the fitted dose curve at least 0.9, where 1 is the maximum; inconclusive = response in the unintended direction; inactive = score below 0.9.

The target in assay [1] is PGR (gene 5241) (UniProt P06401). In words: TOX21_PR_BLA_Followup_Antagonist_ratio: Tox21 HEK293 Progesterone Receptor (PR) Antagonism Beta-lactamase Follow-Up Assay, Ratio (AID 2283934).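 Also: PR-UAS-bla HEK293T cells stimulated with 1 nM R5020 agonist for 16 hr.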 In short, it runs like this:
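Antagonist mode used 1 nM R5020 (final) as agonist on a beta-lactamase reporter line in HEK293T cells. Activity was taken from the substrate cleavage ratio after 16 hr exposure.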

The nature of assay [2]: TOX21_PR_BLA_Followup_Agonist_viability: Viability Assessment in the Tox21 HEK293 Progesterone Receptor (PR) Agonism Beta-lactamase Follow-Up Assay (AID 2283935).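 Also: signal loss means lower viability so actives are cytotoxic.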 In short, it runs like this: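 Multiplexed viability counter-screen: ATP-coupled luciferase signal measured after 30 min at room temperature, following 16 hr compound treatment of PR-UAS-bla HEK293T cells grown in charcoal-stripped serum.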

Assay [3] in a line: TOX21_PR_BLA_Followup_Antagonist_viability: Viability Assessment in the Tox21 HEK293 Progesterone Receptor (PR) Antagonism Beta-lactamase Follow-Up Assay (AID 2283936).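 Also: hits lower the luminescence signal meaning cytotoxicity.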 A digest of the protocol:
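PR-UAS-bla HEK293T cells (3,000/well, 2% charcoal-stripped FBS) given compound plus R5020 agonist, 16 h at 37C. CellTiter-Glo added after bla read, 30 min at room temperature; luminescence loss indicates cytotoxicity.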

Assay [4] in a line: TOX21_PR_LUC_Followup_Antagonist_viability: Viability Assessment in the Tox21 HEK293 Progesterone Receptor (PR) Antagonism Luciferase Follow-Up Assay (AID 2283940). A digest of the protocol:
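Cellular ATP, measured with luciferase-coupled CellTiter-Glo, served as the viability endpoint after HEK293-PR-A-luc cells were exposed to test compounds for 16 h at 37C.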

Assay [5] can be described thus: TOX21_PR_LUC_Followup_Agonist_viability: Viability Assessment in the Tox21 HEK293 Progesterone Receptor (PR) Agonism Luciferase Follow-Up Assay (AID 2283941).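 Also: loss of signal means cytotoxicity so actives lower viability.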 A digest of the protocol: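 Luminescent ATP quantitation (CellTiter-Glo) serves as the read-out; a drop flags cytotoxic compounds. Cells are HEK293-PR-A-luc grown in 10% charcoal-stripped FBS, plated 3,000/well, and exposed to compound for 16 h.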

Assay [6] in a line: CEETOX_H295R_OHPREG_noMTC: CeeTox H295R High-throughput Steroidogenesis Assay for OH-Pregnenolone (OHPREG), maximum tolerated concentration (MTC) filtered results only (AID 2283912; active = hit-call score of the fitted dose curve at least 0.9, where 1 is the maximum; inactive = score below 0.9). As to conditions: actives raise or lower the signal. In short, it runs like this: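 H295R cells prestimulated 48 h with 10 uM forskolin, then exposed 48 h to compound (0.1% DMSO). 17alpha-hydroxypregnenolone in medium measured by MTBE extraction and HPLC-MS/MS; bidirectional fit vs DMSO, concentrations not MTT/MTC-filtered.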

Assay [7] is described as follows: CEETOX_H295R_OHPROG_noMTC: CeeTox H295R High-throughput Steroidogenesis Assay for OH-Progesterone (OHPROG), maximum tolerated concentration (MTC) filtered results only (AID 2283914; active = hit-call score of the fitted dose curve at least 0.9, where 1 is the maximum; inactive = score below 0.9). The following applies: actives raise or lower the signal. In short, it runs like this:
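H295R cells prestimulated 48 h with 10 uM forskolin, then exposed 48 h to chemical (0.1% DMSO final). 17alpha-hydroxyprogesterone in medium quantified by HPLC-MS/MS after MTBE extraction; bidirectional fitting versus DMSO, concentrations not MTC-filtered.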

A short description of assay [8]: CEETOX_H295R_CORTISOL_noMTC: CeeTox H295R High-throughput Steroidogenesis Assay for Cortisol, maximum tolerated concentration (MTC) filtered results only (AID 2283916; active = hit-call score of the fitted dose curve at least 0.9, where 1 is the maximum; inactive = score below 0.9). The following applies: actives raise or lower the signal. A digest of the protocol: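 H295R human adrenal cells prestimulated 48 h with 10 uM forskolin, then exposed 48 h to chemical in 0.1% DMSO; cortisol in medium quantified by HPLC-MS/MS; bidirectional fit vs DMSO baseline, concentrations not MTT-filtered for MTC.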

Assay [9] can be described thus: CEETOX_H295R_CORTIC_noMTC: CeeTox H295R High-throughput Steroidogenesis Assay for Corticosterone (CORTIC), maximum tolerated concentration (MTC) filtered results only (AID 2283917; active = hit-call score of the fitted dose curve at least 0.9, where 1 is the maximum; inactive = score below 0.9). The following applies: actives raise or lower the signal. A digest of the protocol: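 H295R adrenal cells pre-stimulated 48 h with 10 uM forskolin, then exposed 48 h to chemical in 0.1% DMSO; corticosterone in medium quantified by HPLC-MS/MS, fitted bidirectionally versus DMSO without MTT-based concentration filtering.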

Assay [10] can be described thus: CEETOX_H295R_DOC_noMTC: CeeTox H295R High-throughput Steroidogenesis Assay for DOC, maximum tolerated concentration (MTC) filtered results only (AID 2283918; active = hit-call score of the fitted dose curve at least 0.9, where 1 is the maximum; inactive = score below 0.9). The following applies: actives raise or lower the signal. A digest of the protocol: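 H295R cells prestimulated 48 h with 10 uM forskolin, then exposed 48 h to chemical in 0.1% DMSO. 11-Deoxycorticosterone in medium measured by MTBE extraction and HPLC-MS/MS; bidirectional fit vs DMSO, no MTC filter.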

Assay [11] is described as follows: CEETOX_H295R_ESTRADIOL_noMTC: CeeTox H295R High-throughput Steroidogenesis Assay for Estradiol, maximum tolerated concentration (MTC) filtered results only (AID 2283919; active = hit-call score of the fitted dose curve at least 0.9, where 1 is the maximum; inactive = score below 0.9). As to conditions: actives raise or lower the signal. A digest of the protocol:
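H295R human adrenal cells pre-stimulated 48 h with 10 uM forskolin, then exposed 48 h to chemical (0.1% DMSO final). Estradiol in medium measured by HPLC-MS/MS after MTBE extraction and dansyl derivatization; bidirectional fit versus DMSO, concentrations not MTT-filtered.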

Assay [12] in a line: CEETOX_H295R_PROG_noMTC: CeeTox H295R High-throughput Steroidogenesis Assay for Progesterone (PROG), maximum tolerated concentration (MTC) filtered results only (AID 2283920; active = hit-call score of the fitted dose curve at least 0.9, where 1 is the maximum; inactive = score below 0.9). The following applies: actives raise or lower the signal. A digest of the protocol: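 H295R cells, prestimulated 48 h with 10 uM forskolin, exposed 48 h to chemical in 0.1% DMSO. Medium progesterone quantified by MTBE extraction and HPLC-MS/MS; bidirectional fit versus DMSO, concentrations not MTT-filtered.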

The nature of assay [13]: CEETOX_H295R_ESTRONE_noMTC: CeeTox H295R High-throughput Steroidogenesis Assay for Estrone, maximum tolerated concentration (MTC) filtered results only (AID 2283921; active = hit-call score of the fitted dose curve at least 0.9, where 1 is the maximum; inactive = score below 0.9). As to conditions: actives raise or lower the signal. A digest of the protocol:
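H295R cells prestimulated 48 h with 10 uM forskolin, then exposed 48 h to chemical in 0.1% DMSO; medium estrone measured by HPLC-MS/MS after MTBE extraction and dansyl derivatization, fitted bidirectionally versus DMSO without MTT-based MTC filtering.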

The target in assay [14] is PGR (gene 5241) (UniProt P06401). The experiment in a line: TOX21_PR_LUC_Followup_Antagonist: Tox21 HEK293 Progesterone Receptor (PR) Antagonism Luciferase Follow-Up Assay (AID 2283938).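 Also: curve fitted upward as signal gain over DMSO baseline despite antagonist label.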 In short, it runs like this: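 HEK293-PR-A-luc cells were precultured 5 days in medium with 10% charcoal-stripped FBS, seeded 3,000/well, then exposed to compounds in DMSO for 16 h at 37C. Luciferase was read by ONE-Glo luminescence after 30 min at room temperature.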

A further assay has as its target THRA (gene 7067) (UniProt P10827). The experiment in a line: TOX21_TRA_COA_Agonist_Followup_ratio: Tox21 Thyroid Hormone Receptor alpha Agonism through Coactivator Recruitment Follow-Up Assay, Ratio (AID 2283948; active = hit-call score of the fitted dose curve at least 0.9, where 1 is the maximum; inactive = score below 0.9). A digest of the protocol:
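Read-out is the 520/495 nm emission ratio (ex 340 nm), scaled between DMSO-only wells as 0% and T3 wells as 100%. It reflects fluorescein-SRC-2 peptide recruitment to GST-TRα LBD detected via terbium anti-GST antibody.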

Assay [15] can be described thus: CEETOX_H295R_ANDR_noMTC: CeeTox H295R High-throughput Steroidogenesis Assay for Androstenedione (ANDR), maximum tolerated concentration (MTC) filtered results only (AID 2283915; active = hit-call score of the fitted dose curve at least 0.9, where 1 is the maximum; inactive = score below 0.9). As to conditions: actives raise or lower the signal. In short, it runs like this:
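H295R cells, passage 10 or below, prestimulated 48 h with 10 uM forskolin, then exposed 48 h to chemical in 0.1% DMSO. Medium androstenedione extracted with MTBE, quantified by HPLC-MS/MS; concentrations not MTC-filtered; bidirectional fit versus DMSO.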

Assay [16] is described as follows: CEETOX_H295R_TESTO_noMTC: CeeTox H295R High-throughput Steroidogenesis Assay for Testosterone (TESTO), maximum tolerated concentration (MTC) filtered results only (AID 2283924; active = hit-call score of the fitted dose curve at least 0.9, where 1 is the maximum; inactive = score below 0.9). The following applies: actives raise or lower the signal. A digest of the protocol:
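H295R cells prestimulated 48 h with 10 uM forskolin, then exposed 48 h to chemicals in 0.1% DMSO final. Testosterone in medium quantified by MTBE extraction and HPLC-MS/MS; bidirectional fit versus DMSO, concentrations […] filtered by MTT-based maximum tolerated concentration.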

PGR (gene 5241), sequence (P06401 whole entry, looked up): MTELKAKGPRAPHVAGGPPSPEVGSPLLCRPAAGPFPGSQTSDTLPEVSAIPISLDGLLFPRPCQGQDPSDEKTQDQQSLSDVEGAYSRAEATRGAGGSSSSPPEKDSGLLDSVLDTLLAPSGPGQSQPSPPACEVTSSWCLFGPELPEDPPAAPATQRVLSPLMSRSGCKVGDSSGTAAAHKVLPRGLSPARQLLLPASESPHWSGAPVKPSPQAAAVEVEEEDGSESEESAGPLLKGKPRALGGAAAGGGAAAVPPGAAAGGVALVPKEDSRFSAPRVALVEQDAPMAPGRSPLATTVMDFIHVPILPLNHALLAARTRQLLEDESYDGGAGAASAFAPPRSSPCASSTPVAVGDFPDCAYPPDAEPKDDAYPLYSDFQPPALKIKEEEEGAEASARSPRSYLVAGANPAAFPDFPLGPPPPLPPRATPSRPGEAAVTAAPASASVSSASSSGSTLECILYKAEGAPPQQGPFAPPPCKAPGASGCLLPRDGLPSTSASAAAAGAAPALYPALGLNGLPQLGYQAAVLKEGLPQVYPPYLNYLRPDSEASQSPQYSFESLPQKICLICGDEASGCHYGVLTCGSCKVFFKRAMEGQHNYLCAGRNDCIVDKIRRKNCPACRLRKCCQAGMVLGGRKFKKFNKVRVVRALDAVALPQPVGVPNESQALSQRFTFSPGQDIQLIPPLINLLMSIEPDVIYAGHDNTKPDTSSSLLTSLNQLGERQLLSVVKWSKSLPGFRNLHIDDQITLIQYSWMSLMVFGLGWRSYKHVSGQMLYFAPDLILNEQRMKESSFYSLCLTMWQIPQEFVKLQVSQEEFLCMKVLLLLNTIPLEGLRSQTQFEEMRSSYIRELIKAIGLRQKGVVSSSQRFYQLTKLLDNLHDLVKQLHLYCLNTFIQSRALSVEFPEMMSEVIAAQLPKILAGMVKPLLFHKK
THRA (gene 7067), sequence (P10827 whole entry, looked up, the tested form may be a part): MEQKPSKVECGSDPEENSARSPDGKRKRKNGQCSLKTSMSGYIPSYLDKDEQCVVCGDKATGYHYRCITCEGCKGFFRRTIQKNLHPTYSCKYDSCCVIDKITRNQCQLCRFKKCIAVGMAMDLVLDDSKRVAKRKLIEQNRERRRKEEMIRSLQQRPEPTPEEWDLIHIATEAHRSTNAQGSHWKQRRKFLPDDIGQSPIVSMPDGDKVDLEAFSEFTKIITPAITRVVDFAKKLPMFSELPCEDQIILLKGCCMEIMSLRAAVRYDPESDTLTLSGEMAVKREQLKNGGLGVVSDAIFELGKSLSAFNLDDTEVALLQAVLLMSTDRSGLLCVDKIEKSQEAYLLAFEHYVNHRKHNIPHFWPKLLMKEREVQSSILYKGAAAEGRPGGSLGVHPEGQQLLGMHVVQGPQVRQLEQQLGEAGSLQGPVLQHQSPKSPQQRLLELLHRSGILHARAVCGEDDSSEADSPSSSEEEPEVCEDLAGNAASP

For `C[C@]12CCC(=O)C[C@@H]1CC[C@@H]1[C@@H]2CC[C@]2(C)[C@@H](O)CC[C@@H]12`, the result (with PGR (gene 5241) [1]; in assay [2]; in assay [3]; in assay [4]; in assay [5]) was inactive.

On to `Cn1sc(Cl)cc1=O`, for which the result in assay [6], in assay [7], in assay [8], in assay [9], in assay [10] and in assay [11] was inactive. In addition, the compound was called inactive in [12] and in assay [13].

For orientation: AC50 means the midpoint of the concentration-response curve, whichever way the signal moves. For the compound `Oc1ccc(-c2ccccc2)cc1`, the AC50 with PGR (gene 5241) [1] is 29.5 µM (active); with PGR (gene 5241) [14] it was 33 µM (active). Also, the result in assay [2], in assay [3] and in [4] was inactive.

As for `C[C@]12CC[C@H](O)CC1=CC[C@@H]1[C@@H]2CC[C@]2(C)C(=O)CC[C@@H]12`, the AC50 in the assay with PGR (gene 5241) [1] is 16.1 µM (active). Also, the call (in assay [2]; in assay [3]; in the assay with PGR (gene 5241) [14]; in [4]; in assay [5]) was inactive.

Turning to `CC(C)C1CCC(Cc2ccc(Cl)cc2)C1(O)Cn1cncn1` (stereo not given), the AC50 in the assay with PGR (gene 5241) [1] is 15.8 µM (active); in assay [2], 75.5 µM (active); in the assay with PGR (gene 5241) [14], 22 µM (active). The result in assay [3], in assay [4] and in assay [5] was inactive.

With `C=C(C)C(=O)[O][Sn]([CH2]CCC)([CH2]CCC)[CH2]CCC`, the outcome with THRA (gene 7067) was inactive.

Regarding `Clc1ccc(C2(Cn3cncn3)CC(Br)CO2)c(Cl)c1` (stereo not given), the AC50 with PGR (gene 5241) [1] was 37.7 µM (active); in the assay with PGR (gene 5241) [14] it was 46.1 µM (active). The compound was classed as inactive in assay [2], in [3], in assay [4] and in assay [5].

On to `CCC1(c2ccc(N)cc2)CCC(=O)NC1=O` (stereo not given), for which the call in [6], in assay [7], in assay [15], in [8], in assay [9] and in assay [10] was inactive. In addition, the compound was classed as inactive in assay [12] and in assay [16].

Take `c1cc[c]([Hg][c]2ccccc2)cc1`: the AC50 in assay [6] is 27.1 µM (active); in assay [7], 32 µM (active); in assay [15], 50 µM (active); in assay [8], 36.9 µM (active); in [9], 76.1 µM (active); in assay [10] it was 2.26 µM (active). Further, the AC50 in assay [12] is 21.9 µM (active); in assay [16], 67.9 µM (active). Further, the compound was classed as inactive in assay [11] and in assay [13].

Values taken from PubChem BioAssay (EPA / NIEHS).
